NPC1 prom act: activators of NPC1 promoter; Huh7 NPC1 promoter luciferase reporter, 24 h; Potency, µM (highest dose often 9.22 µM), inactives show at the top dose activation, hits mostly activators; 2.4% of 320,000 active; also: % of control where 0% means no effect; nearly all actives have a fitted effect of over 60% in size
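Luminescence from an NPC1 promoter-driven luciferase reporter in stably transfected Huh7 cells was measured after 24 h compound treatment at 37 °C, followed by 10 min ambient incubation with luciferase detection reagent.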
SMN2 splice enh: enhancers of SMN2 splice variant expression; HEK293 SMN2-luciferase splicing reporter, luminescence, 30-36 h; Potency, µM (series often up to 46.1 µM), for the others: top-dose activity change, positive = activation, usual class: activators; 2.8% of 210,000 active; AID 1458; also: % of control where 0% means no effect; nearly all actives have a fitted effect of over 55% in size
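HEK293 cells carry an SMN2 […]–luciferase reporter in which exon 7 inclusion puts luciferase in frame. Cells were plated 10-12 h before compound addition, then incubated 30-36 h at 37C. ONE-Glo luminescence was read; sodium butyrate at 4.5 mM final served as control.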
ELG1 genotox: inducers of genotoxicity in HEK293T ELG1-luciferase cells. Potency, µM (titrated, usually from 46 µM), for the others: at the top dose activity change, positive = activation, most hits filed as activators. 1.3% of 330,000 active. HEK293T ELG1-luciferase reporter, luminescence, 16 h. AID 504466; also: % of control where 0% means no effect; nearly all actives have a fitted effect of over 60% in size
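Quantitative HTS format in 1536-well plates. HEK293T ELG1-luciferase reporter cells receive test compound and are incubated 16 hr at 37 °C, 5% CO2; ONE-Glo added, 30 min room temperature, then luminescence read.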
KinaseGlo FLuc: blocks Kinase-Glo luciferase, a counter-screen artifact; Potency, µM (top dose mostly 38.3 µM), for inactives: top-dose activity change, negative = inhibition, usual class: inhibitors; Q27757; AID 1379; 0.28% of 200,000 active; Kinase-Glo luciferase, ATP luminescence, 8 min; also: % is scaled to controls: 0 for no effect and ±100 for the full control effect; nearly all actives have a fitted effect of over 60% in size
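Substrate mix (final 50 mM imidazole pH 7.2, 50 mM KCl, 7 mM MgCl2, 10 uM ATP, 0.01% Tween 20, 0.05% BSA) plus pin-tool compound, then Kinase-Glo detection mix; 8 min ambient, luminescence read.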
FLuc modulator: inhibits or activates purified firefly luciferase, miR-21 counter-screen | 6.9% of 360,000 active | purified FLuc, Km substrates, luminescence inhibition | Potency, µM (highest dose often 57.5 µM), for inactives: at the top dose activity change, negative = inhibition, usual class: inhibitors | P08659;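 also: plate controls were vehicle for no effect and reference inhibitor for full effect; nearly all actives have a fitted effect of over 55% in size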
Target sequence (P08659 whole entry, looked up): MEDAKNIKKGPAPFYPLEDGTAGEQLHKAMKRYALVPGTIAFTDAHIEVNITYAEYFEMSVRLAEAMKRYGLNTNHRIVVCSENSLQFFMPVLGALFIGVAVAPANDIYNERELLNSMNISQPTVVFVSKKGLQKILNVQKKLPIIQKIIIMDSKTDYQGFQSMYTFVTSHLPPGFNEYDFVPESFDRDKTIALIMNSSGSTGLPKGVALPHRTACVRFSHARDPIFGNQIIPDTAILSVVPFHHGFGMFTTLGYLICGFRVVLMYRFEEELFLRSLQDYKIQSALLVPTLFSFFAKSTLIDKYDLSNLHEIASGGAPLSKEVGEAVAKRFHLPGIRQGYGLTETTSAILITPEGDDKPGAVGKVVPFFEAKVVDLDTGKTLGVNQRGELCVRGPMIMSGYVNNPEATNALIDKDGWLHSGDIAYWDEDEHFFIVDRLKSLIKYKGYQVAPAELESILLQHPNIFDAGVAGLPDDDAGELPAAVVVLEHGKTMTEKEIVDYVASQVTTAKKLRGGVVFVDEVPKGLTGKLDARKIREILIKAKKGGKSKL
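Purified P. pyralis luciferase (10nM final) with 10uM D-luciferin and 10uM ATP (Km levels) in 50mM Tris acetate pH 7.5, 10mM Mg acetate, 0.01% Tween-20, 0.05% BSA; qHTS 6-point titration, ~60 µM downward; luminescence read.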
Rab9 prom act: activators of Rab9 promoter; Huh7 Rab9 promoter-luciferase reporter, luminescence, 24 h; Potency, µM (titrated, usually from 9.22 µM), for inactives: top-dose activation, negative = inhibition, usual class: activators; 2.8% of 320,000 active; also: % of control where 0% means no effect; nearly all actives have a fitted effect of over 60% in size
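Luminescence from Amplite-detected luciferase (10 minutes, ambient) reports Rab9 promoter activation. Before that, stable Rab9-luciferase Huh7 cells (1500/well, reduced-serum OP-MEM I plus 10% FBS) were exposed to compound for 24 hours at 37C.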
Active calls of the source: *; [ ] = dose if it differs, or a comment. This is a sample that favours compounds with a hit; in the whole collection about 7.4% have one here. Calls follow the shape of the dose curve; as a rule, active = well fitted curve in the direction sought with a large enough effect; inconclusive = small, poorly fitted or top-dose-only effect, or another doubt; inactive = no such curve, though single readings can be large; an effect the other way counts as inactive or inconclusive. Potency is read from the fitted curve at half-maximal effect.

For CCOCCc1nnc(NC(=O)C(=O)c2cc(C)n(-c3ccc(C)cc3C)c2C)s1 the results were FLuc modulator -2%.
For O=C(Nc1nc2ccc([N+](=O)[O-])cc2s1)c1c(F)cccc1F the results were NPC1 prom act 23%, SMN2 splice enh inconclusive, ELG1 genotox -1%, KinaseGlo FLuc 1%, FLuc modulator 8.5µM* and Rab9 prom act 19%.
COc1cccc(NC(=O)Nc2cccn(Cc3ccc(C)cc3)c2=O)c1 was read as NPC1 prom act -8%, ELG1 genotox -7%, KinaseGlo FLuc 0%, FLuc modulator inconclusive and Rab9 prom act -32%.
CCOC(=O)N/N=C\c1ccccc1OC/C=C/c1ccccc1 was read as NPC1 prom act inconclusive, ELG1 genotox inconclusive, FLuc modulator 4.3µM* and Rab9 prom act 24%.
For COc1ccc(NC(=O)COc2ccc(C)cc2)c([N+](=O)[O-])c1 the results were NPC1 prom act 2.8µM*, SMN2 splice enh 0%, ELG1 genotox 21µM*, KinaseGlo FLuc 0%, FLuc modulator inconclusive and Rab9 prom act inconclusive.
CCCCOC(=O)c1ccc(NC(=S)NC(=O)c2ccco2)cc1 was read as NPC1 prom act -3%, ELG1 genotox -1%, FLuc modulator -2% and Rab9 prom act 5%.
Screening COc1ccc(-c2nn(-c3ccccc3)cc2/C=C(\C#N)S(=O)(=O)c2ccccc2)cc1OC returned NPC1 prom act 3%, SMN2 splice enh 2%, ELG1 genotox 2%, KinaseGlo FLuc -2%, FLuc modulator -2% and Rab9 prom act 1%.
Cc1nc(NC2CCCCC2)c2nc(-c3ccccc3)n(CCN3CCCC3)c2n1 was read as SMN2 splice enh -10% and KinaseGlo FLuc -1%.
O=C(CC1CCCCC1)NCCOc1ccccc1 was read as NPC1 prom act 11%, SMN2 splice enh 8%, ELG1 genotox 6%, KinaseGlo FLuc 1%, FLuc modulator -11% and Rab9 prom act 1%.
For COc1ccc(-c2ccc(SCC(=O)c3ccccc3)nn2)cc1OC the results were NPC1 prom act -1%, SMN2 splice enh -1%, ELG1 genotox -4%, KinaseGlo FLuc 1%, FLuc modulator 24µM* and Rab9 prom act 1%.
`O=C(O)NCC1CCCCC1` (tested in a mixture with another compound) gave SMN2 splice enh -8%[9.22 µM] and KinaseGlo FLuc 0%[7.66 µM].
`Cn1c(O)c(N=Nc2ccccc2)c2ccccc21` gave NPC1 prom act -1%, ELG1 genotox 3%, FLuc modulator 27µM* and Rab9 prom act -2%.
`Cc1cc(C(=O)CSc2nc3ccc(Cl)cc3[nH]2)c(C)n1C` gave NPC1 prom act -2%, SMN2 splice enh 19%, ELG1 genotox 0%, KinaseGlo FLuc -9%, FLuc modulator -17% and Rab9 prom act 1%.
Screening CC1=C(C(=O)O)N2C(=O)[C@@H](NC(=O)[C@@H](N)c3ccc(O)cc3)[C@@H]2SC1 returned SMN2 splice enh 5%[20.6 µM] and KinaseGlo FLuc -1%[17.1 µM].
CCC(=O)Oc1ccc(-c2nc(-c3cccnc3)no2)cc1 was read as NPC1 prom act 4µM*, SMN2 splice enh inconclusive, ELG1 genotox inconclusive, KinaseGlo FLuc inconclusive, FLuc modulator 3.4µM* and Rab9 prom act 4.5µM*.
`Cc1csc2ncc(C(=O)NCCc3ccccc3)c(=O)n12` gave NPC1 prom act inconclusive, SMN2 splice enh inconclusive, ELG1 genotox 21µM*, KinaseGlo FLuc -3%, FLuc modulator inconclusive and Rab9 prom act inconclusive.
CCOC(=O)c1cnc(-c2ccccc2)nc1N(C)C was read as NPC1 prom act -4%, SMN2 splice enh 4.5µM*, ELG1 genotox 11µM*, KinaseGlo FLuc -2%, FLuc modulator 15µM* and Rab9 prom act -3%.
Cc1cc(=O)n2[nH]c(-c3ccc(Cl)cc3)cc2n1 was read as NPC1 prom act inconclusive, SMN2 splice enh 14µM*, ELG1 genotox 13%, KinaseGlo FLuc -1%, FLuc modulator 12µM* and Rab9 prom act 3.5µM*.
For COc1ccc(/C=N/NS(C)(=O)=O)c(OC)c1 the results were NPC1 prom act -8%, SMN2 splice enh -5%, ELG1 genotox -3%, KinaseGlo FLuc 3%, FLuc modulator 5% and Rab9 prom act -3%.
For COc1ccc(-c2ccc(-c3noc(-c4ccc(OC)c(OC)c4)n3)c(OC)n2)cc1 the results were NPC1 prom act -2%, SMN2 splice enh -21%, ELG1 genotox 0%, KinaseGlo FLuc -2%, FLuc modulator 0% and Rab9 prom act 3%.
`Cc1nc2cnc(Oc3ccccc3)nc2n(CCC#N)c1=O` gave SMN2 splice enh 6% and KinaseGlo FLuc -3%.
CCOC(=O)c1cnc(SCC(=O)N2CCN(C(=O)c3ccco3)CC2)nc1N was read as NPC1 prom act 0%, SMN2 splice enh -6%, ELG1 genotox 1%, KinaseGlo FLuc -2%, FLuc modulator -10% and Rab9 prom act -3%.
CCn1c(=O)c2cc(C(=O)NCCc3ccc(OC)c(OC)c3)sc2c2ccccc21 was read as SMN2 splice enh 0% and FLuc modulator -8%.
For CCN(CC)c1ccc(/C=N/N=C(N)N)c(O)c1 the results were NPC1 prom act -11%, SMN2 splice enh -37%, ELG1 genotox 10%, KinaseGlo FLuc -2%, FLuc modulator -5% and Rab9 prom act -19%.
For C(=N\Nc1nccc(-c2cccnc2)n1)/c1ccccc1 the results were NPC1 prom act 1.8µM*, ELG1 genotox 12%, FLuc modulator 4.8µM* and Rab9 prom act 1.3µM*.
`COc1ccc(C(=O)/C=C2/C(=O)Nc3ccccc32)c(OC)c1` gave NPC1 prom act 1%, ELG1 genotox -5%, FLuc modulator 8.5µM* and Rab9 prom act 0%.
Screening CC(=O)Nc1ccc(/C(C)=N/NS(=O)(=O)c2ccc(C)cc2)cc1 returned NPC1 prom act -2%, SMN2 splice enh -18%, ELG1 genotox 1%, KinaseGlo FLuc -1%, FLuc modulator 3% and Rab9 prom act 0%.
Screening Cc1ccc(CSc2nnc(-c3ccco3)o2)cc1 returned NPC1 prom act inconclusive, SMN2 splice enh 20%, ELG1 genotox inconclusive, KinaseGlo FLuc -3%, FLuc modulator 12µM* and Rab9 prom act 4µM*.
`Nc1ccc(C(=O)N/N=C/c2ccccc2)cc1` gave NPC1 prom act inconclusive, SMN2 splice enh inconclusive, ELG1 genotox inconclusive, KinaseGlo FLuc -11%, FLuc modulator 11µM* and Rab9 prom act 3.2µM*.
`COc1ccc(S(=O)(=O)N2CCC(C(=O)Nc3ccc(Oc4ccccc4)cc3)CC2)cc1OC` gave SMN2 splice enh -44% and FLuc modulator 0%.
`O=C(/C=C/c1ccccc1)Oc1cccc(C(=S)N2CCOCC2)c1` gave NPC1 prom act 0%, SMN2 splice enh -33%, ELG1 genotox 2%, KinaseGlo FLuc -3%, FLuc modulator 9.5µM* and Rab9 prom act -4%.

Source: PubChem BioAssay (National Center for Advancing Translational Sciences (NCATS))
